# Shown are actives, neighbours in structure and some others; about 10% of the full set was active somewhere.
# HCT116 bCat-KO = beta-catenin-lacking colon tumor cell growth suppression | HCT116 beta-catenin knockout viability, CellTiter-Glo, 60 h; stronger effect = lower value | viability, % at 10 µM | 1.5% of 140,000 active | AID 818;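 active means viability at or under a set limit, the compound median less 4 SD, cut at about 6% in these data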;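 further: 0% = Hyamine 1622 control at 20 µM and 100% = untreated cell control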
# L major viab = Leishmania major promastigote growth inhibition | Leishmania major promastigotes, resazurin fluorescence viability | 9% of 200,000 active | inhibition, % at 10 µM; in the data active means inhibition above about 50%;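 further: promastigotes grown with compound for 44 hours at 28 °C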
# INS promoter inh = TRM-6 insulin promoter activity inhibition. inhibition, % at 2 µM. TRM-6 cells (human fetal islet line), insulin promoter-eGFP reporter, imaging; reporter expression induced with tamoxifen. 0.9% of 130,000 active;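 active means inhibition above the mean plus 3 SD, with well images judged a real hit on visual review, cut at about 60% in these data, passing the limit was not always enough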
# p97 inhibitor = human p97 ATPase inhibition; P55072; recombinant p97 ATPase, Kinase-Glo ATP luminescence, 3 h; inhibition, % at 8 µM; 0.42% of 220,000 active; in the data active means inhibition above about 15%;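 further: 0% = DMSO vehicle and 100% = wells lacking enzyme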
# ROMK primary = modulators of human ROMK potassium channel. AID 1918. B-score at 10 µM. P48048. Tet-inducible ROMK, thallium flux fluorescence; actives lie on both sides. 2% of 130,000 active;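 active means signal ratio slope over the read window, or its plate-corrected B-score, at least 3 SD from the plate mean, either direction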;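 further: B-score of the F/F0 ratio slope over 7 to 12 s after thallium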
# Target sequence (P48048 whole entry, looked up): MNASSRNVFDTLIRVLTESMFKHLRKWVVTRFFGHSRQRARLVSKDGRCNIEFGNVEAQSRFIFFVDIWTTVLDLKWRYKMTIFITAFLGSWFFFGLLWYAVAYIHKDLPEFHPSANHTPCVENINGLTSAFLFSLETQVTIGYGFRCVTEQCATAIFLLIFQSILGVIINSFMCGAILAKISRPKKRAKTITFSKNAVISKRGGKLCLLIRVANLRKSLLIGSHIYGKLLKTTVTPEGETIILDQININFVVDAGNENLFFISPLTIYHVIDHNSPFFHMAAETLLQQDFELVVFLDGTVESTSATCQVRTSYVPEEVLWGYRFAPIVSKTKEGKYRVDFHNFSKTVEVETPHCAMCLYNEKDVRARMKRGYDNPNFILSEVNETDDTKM
# HCT116 PTEN-null = PTEN-deleted cell growth suppression; HCT116 PTEN-null viability, CellTiter-Glo, 60 h; stronger effect = lower value; 1.2% of 140,000 active; viability, % at 10 µM; AID 827;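 active means viability at or below a set limit, 4 SD under the median of all tested compounds, cut at about 3.7% in these data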;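 further: PTEN knockout HCT116 line with beta catenin targeted HCT116 as companion control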
# The depositor's hits bear a star; . = no result given.
SMILES,HCT116 bCat-KO,L major viab,INS promoter inh,p97 inhibitor,ROMK primary,HCT116 PTEN-null
COc1ccc(-n2c(SCC(=O)Nc3sc4c(c3C#N)CCCC4)nnc2-c2ccccc2OC)cc1,78.8,46.4,-60.0,3.2,-1.92,81.3
O=C(NCCSc1ccccc1)c1cncc(Br)c1,105.0,-2.3,75.0*,1.4,0.421,100.8
CCOc1ccc(NC(=O)CCN2CCN(S(=O)(=O)c3ccc(OC)cc3)CC2)cc1,82.7,-5.7,-8.3,1.8,-0.487,88.4
COc1cc(-c2nnc3sc(-c4cccs4)nn23)cc(OC)c1OC,4.0*,15.1,-34.4,4.5,-0.0985,3.0*
CCOc1ccccc1OCCCOc1ccc(C)cc1Br,82.0,2.0,.,-2.8,-0.434,77.7
C=CCn1c(C)c(C(C)=O)c(N2CCN(C(c3ccccc3)c3ccccc3)CC2)nc1=S,.,17.6,36.4,-2.7,-0.039,.
COc1cccc(NC(=S)N(Cc2cccc(Br)c2)CC2CCC(C(=O)O)CC2)c1 (stereo unspecified),.,-3.4,.,-1.4,0.0152,.
C=CCN(CC=C)CCOc1ccc2ccccc2c1,.,41.0,17.6,-1.6,0.489,.
CCOC(=O)c1c(-c2ccccc2)c(C(C)=O)c(=O)n(C)c1C,102.1,-7.2,.,.,.,98.9
CC(C)(CO)NCc1cc(Br)ccc1OCc1ccccc1,55.0,23.8,-50.0,0.1,-1.27,59.8
CCn1c(CNC(=O)COc2ccc(C(C)C)cc2)nnc1SCC(=O)Nc1ccccc1C(C)C,66.2,76.3*,.,-3.1,.,62.3
Cc1c(Cl)cccc1NC(=S)NC1CCN(C(C)C)CC1,.,36.5,.,3.9,-1.52,.
CC(c1ccccc1)N1C(=O)NC(NC(=O)C(C)(C)C)(C(F)(F)F)C1=O (stereo unspecified),93.2,51.7*,-55.6,-4.1,-0.0495,100.5
CC(=O)c1ccc(NC(=O)CN2C(=O)COc3ccc(Cl)cc32)cc1,81.8,5.0,.,5.4,.,86.8
COc1ccc(-c2c(C#N)c(C)nc3c2C(=O)c2ccccc2-3)cc1,93.8,2.8,89.5*,4.7,.,90.0
CCOC(=O)C1=C(N)N(c2ccccc2)C2=C(C(=O)CCC2)C1c1cccnc1 (stereo unspecified),95.5,72.0*,-46.1,1.9,0.0162,98.1
O=C(c1cc2n(n1)C(C(F)(F)F)CC(c1ccco1)N2)N1CCc2ccccc2C1 (stereo unspecified),93.6,54.3*,61.1,2.4,.,83.3
Cc1ccc(S(=O)(=O)Nc2ccc3c4c(cccc24)CC3)c(C)c1,.,5.5,-20.9,0.8,.,.
COc1ccc(Nc2ccc3nnc(-c4ccc(Br)cc4)n3n2)cc1,98.3,-4.4,2.2,3.2,.,90.0
CC1CCC/C(=N/Nc2nc3ccccc3s2)C1 (stereo unspecified),.,51.6*,.,3.2,-0.181,.
COc1ccc(NS(=O)(=O)c2ccc(N3CCOCC3)c(NC(=O)c3ccc(OC)cc3)c2)cc1,80.1,82.2*,-68.6,3.1,-0.679,77.6
Cc1cc(C)n(-c2cccc(CN(C)Cc3nc(-c4cnccn4)no3)c2)n1,.,-1.0,.,-4.8,1.22,.
O=C1N(Cc2cccnc2)C[C@@H]2C[C@@H](c3cccc(Oc4ccccc4)c3)N3CCC[C@@]123,.,.,.,2.4,.,.
C=CCc1c(C)[nH]c2c(OC)cccc2c1=S,.,76.2*,.,-5.1,0,.
COc1ccc(Cl)c2c1[nH]c1nc(SCc3cccnc3)nnc12,.,0.4,.,3.8,0.462,.
SMILES,HCT116 bCat-KO,L major viab,INS promoter inh,p97 inhibitor,ROMK primary,HCT116 PTEN-null
COc1cc(C)c(Br)cc1S(=O)(=O)NCCCN1CCOCC1,.,75.1*,.,2.9,.,.
CCCN1Cc2cccc(C(=O)NC3CCCC3)c2C1=O,98.4,12.1,93.8*,3.8,-0.776,95.4
CCCCCn1c(N2CCN(Cc3ccccc3)CC2)nc2c1c(=O)[nH]c(=O)n2C,74.3,99.9*,-5.4,-1.8,0.73,64.1
CN1CCN(C(=O)c2ccc3nc(-c4ccccc4)c(-c4ccccc4)nc3c2)CC1,.,4.9,.,-0.4,-0.514,.
Cc1cccc(-n2cc(CN3CCN(Cc4nccn4C)CC3)c(-c3cccc(F)c3)n2)c1,.,89.7*,.,-2.8,-0.125,.
COc1cccc(CN2CCN(C3CCN(c4ccccc4F)CC3)CC2CCO)c1 (stereo unspecified),.,94.8*,.,-1.2,-0.95,.
COc1ccc(/C=N\N=C2/SC(CC(=O)O)C(=O)N2c2ccc(O)cc2)cc1OC (stereo unspecified),98.0,56.0*,-64.9,3.6,0.521,104.0
Cc1cc(Cl)c(S(=O)(=O)Nc2ccc3c(c2)OCO3)cc1OCC(N)=O,87.8,0.2,3.0,-4.1,-0.523,90.0
OCCC1CN(C2CCN(c3ccccc3)CC2)CCN1Cc1ccc(F)c(F)c1 (stereo unspecified),.,92.9*,.,-4.7,-0.908,.
CCOC(=O)c1ccccc1NC(=O)c1cc(S(=O)(=O)N2CCOCC2)ccc1F,87.5,-1.4,-9.7,1.7,.,75.0
O=C(Nc1ccccc1)C1=C[C@@H](C2CCCCC2)C[C@@H](OCCCCO)O1,.,91.7*,.,-2.1,.,.
O=C(Nc1ccc(S(=O)(=O)Nc2ncccn2)cc1)c1ccccc1NS(=O)(=O)c1ccc(Cl)cc1,.,.,.,5.0,.,.
Cc1cc(C)c(C)c(S(=O)(=O)NCC(=O)N2CCCC2)c1C,87.6,0.3,20.0,-4.8,.,91.2
CC1CCCC(C)N1CC(C)(C)NS(=O)(=O)c1ccc(Cl)cc1 (stereo unspecified),93.0,88.2*,25.7,2.4,-0.159,99.4
COc1ccc(OC)c(-n2c(SCC(=O)NCc3ccco3)nnc2-c2c[nH]c3ccccc23)c1,79.3,96.3*,.,-4.7,.,68.8
O=C(COc1ccccc1Cl)N1CCN(c2ccc([N+](=O)[O-])c(N3CCOCC3)c2)CC1,88.5,9.1,16.7,1.4,.,87.0
CN1CCC(OC(=O)COc2ccc(C(C)(C)C)cc2)CC1,109.0,18.2,-70.6,2.2,-1.06,104.4
CN(C)CC(O)COC(c1ccccc1)c1ccccc1 (stereo unspecified),.,22.2,0.0,4.2,-0.76,.
O=c1c(Cl)cc(Cl)nn1-c1ccccc1,4.1*,70.5*,.,6.2,-1.3,2.7*
Cc1ccc(NS(=O)(=O)c2cc(C(=O)Nc3cccc(N(C)S(C)(=O)=O)c3)ccc2C)c(C)c1,82.6,69.1*,-13.2,4.0,0.184,77.4
CN(C)N1C(N)=C(C#N)C(c2ccsc2)C2=C1CC(C)(C)CC2=O (stereo unspecified),99.5,1.3,-20.0,0.1,-0.0539,98.8
COc1cccc(-n2c(CN3CCN(c4cccc(C)c4)C(C)C3)nc3ccc([N+](=O)[O-])cc3c2=O)c1 (stereo unspecified),71.0,65.9*,22.2,-3.1,0.00373,64.8
COc1ccc(C(=O)On2c(-c3ccc(Br)cc3)nc3ccccc3c2=O)cc1,61.9,-7.7,-6.2,4.1,0.495,61.7
O=C(N/N=C/c1ccccn1)c1cccc([N+](=O)[O-])c1,.,77.3*,.,2.5,-0.0488,.
C=CCN(CC=C)CCCOc1ccc(Br)cc1Cl,.,51.2*,-52.9,-1.2,-0.157,.

# Screens: PubChem, several laboratories
